Results from the supplement of paper PMC12632987.

T1: USP38, Q8NB14
T1 chain: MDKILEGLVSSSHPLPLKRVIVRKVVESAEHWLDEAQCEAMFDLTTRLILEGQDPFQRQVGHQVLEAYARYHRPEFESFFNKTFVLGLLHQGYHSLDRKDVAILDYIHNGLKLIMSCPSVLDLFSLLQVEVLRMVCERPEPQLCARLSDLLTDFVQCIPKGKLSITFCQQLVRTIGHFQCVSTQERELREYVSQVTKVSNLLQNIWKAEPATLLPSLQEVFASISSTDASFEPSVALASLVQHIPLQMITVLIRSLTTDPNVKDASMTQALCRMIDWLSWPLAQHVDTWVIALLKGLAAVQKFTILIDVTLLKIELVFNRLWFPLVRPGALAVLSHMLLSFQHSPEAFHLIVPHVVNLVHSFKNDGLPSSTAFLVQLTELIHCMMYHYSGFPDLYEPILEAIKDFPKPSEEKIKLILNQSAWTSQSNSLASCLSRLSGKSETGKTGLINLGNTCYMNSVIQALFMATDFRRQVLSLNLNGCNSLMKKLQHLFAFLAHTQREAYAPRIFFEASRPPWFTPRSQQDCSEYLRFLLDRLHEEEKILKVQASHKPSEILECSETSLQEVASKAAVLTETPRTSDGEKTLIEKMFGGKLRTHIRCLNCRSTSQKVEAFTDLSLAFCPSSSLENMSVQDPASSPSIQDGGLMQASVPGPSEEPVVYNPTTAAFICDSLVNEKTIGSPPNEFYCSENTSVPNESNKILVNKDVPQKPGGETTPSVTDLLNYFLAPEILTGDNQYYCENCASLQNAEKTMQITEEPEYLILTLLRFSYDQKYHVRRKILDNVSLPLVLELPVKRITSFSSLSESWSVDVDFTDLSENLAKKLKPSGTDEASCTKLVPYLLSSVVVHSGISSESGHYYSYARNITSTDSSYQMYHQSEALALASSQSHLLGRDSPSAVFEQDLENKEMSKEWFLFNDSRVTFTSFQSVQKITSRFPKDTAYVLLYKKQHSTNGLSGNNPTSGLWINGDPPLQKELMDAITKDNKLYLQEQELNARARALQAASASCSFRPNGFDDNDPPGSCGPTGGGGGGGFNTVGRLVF

B1: usp_38_diff_out_18_14_331 (protein)
chain: SEELRKAKLDNLKLLTKEVKEDTERTLRILERLRGDPEAARSLIDTRIQALEGVIKYAEEVKKEAEEAGDEELAKAAEELKKAAEEAKRRLEEARRRLEA
B2: usp_38_diff_out_18_14_333 (protein)
chain: SSELEEQLISNFKSLTEEVKRDTERTLEIVEKLKDDPDAALALLDTRIQALEGVAKYAKEVKKEAEENGNEELKAAAEELLKAAEEAIKKLKEKRKELKA
B3: usp_38_diff_out_18_14_339 (protein)
chain: SSELAEAELSNLKSLTEEVKKVTERTEKIIEKLKDDPESAKSLLETRRQAYEGVIKYADEVLKRAEEEGYEELAKAAKELRDEAEKALERLEKLEKELEK
B4: usp_38_diff_out_18_14_335 (protein)
chain: SEELTAATLANVKTLLEDVKKVTERTKKIVAKLKDDPESATSLLESRIQAYEGVIKYAEETLEEAKKAGDKELAAAAKELIKAAKEAKEEFEKLLAELKA
B5: usp_38_diff_out_18_14_330 (protein)
chain: SEELRKAKLSNLKSLKAEVEEVTARTLRVVERLRGDPESARALLDTRIQALDGVIKYAEEVAKEAKAAGDEELAKAAEELKEAARAARARLEAAAAALAA
B6: usp_38_diff_out_18_14_345 (protein)
chain: GEELEEQIKANLELLTKEVKENTERLVKILEKLKDDPESALSLIDTRLQALNGVKAYAEEELKRAKERGNEELKKAAEELIKAAEEAIKTLEELRKKLKA
B7: usp_38_diff_out_18_14_334 (protein)
chain: AAELRAATKANLKTLTAEVKENTERTLRIVDKLKDDPESALSLLDTRIQALKGVAKYAQEVKKEAEEAGDAELKAAAEALLKAAKAAIEELEKRRKELKE
B8: usp_38_diff_out_18_14_341 (protein)
chain: SAELAAATLANLKSLTAEVKEVTARTEKIVEKLKDDPEAALSLLDTRKQAYEGVITYAEEVAKEAKAAGDAELEAAAKELKKAAEEALAKMEKLRAELKA
B9: usp_38_diff_out_18_14_332 (protein)
chain: SEELTEQIISNLEKLTKDVKENTARTLKIVEKLKDDPESALSLLDTRIQALKGVEKYAKEVLEEAKKEGNKKLEEAAEKLLKEAKAAIKTLEEKRAALKA
B10: usp_38_diff_out_18_14_340 (protein)
chain: SDELAKATLANLKTLTEEVKKVTERTEKIIKKLADDPEAAKSLLDTRKQAYQGVITYAKEVAEEAKAAGYKELLAAAEELKKAAEEALKTLEKLEKELKA
B11: usp_38_diff_out_18_14_329 (protein)
chain: SEELREAILSNLKSLKKEVEKVTERTLKVLEKLKDDPESAKSLIDTRKQALDGVIKYAEEVEKEAEAAGDEETAKAAKELKKAAKEAKAKLEEAEKKLKE
B12: usp_38_diff_out_18_14_343 (protein)
chain: SEELAEAELANLKSLKEEVKRVTERTKKIIEKLKDDPEAALSLLDTRIQAYKGVIKYAEEVLKEAKKAGYEELAKAAEELKKAAEEALKELERLRKELEA
B13: usp_38_diff_out_18_14_346 (protein)
chain: DEELAKQLKEQFESLTKEVEENTKRLKEIVEKLKDDPESALSLLETRIQALEGVIKYAEEEKKRAKAAGFEELAAAAEKLIKAAKAAKEEAEKLKKELKA
B14: usp_38_diff_out_18_14_336 (protein)
chain: SEELRKAEIENLKTLLKEVKKDTERTIKIVEKLKDDKDSATSLLETRIQAYEGVIKYAEELKERAKKEGDKELIAAAEELIKAAKEAKEKLKELLKKLKA
B15: usp_38_diff_out_18_14_344 (protein)
chain: SEELRKATKSNLESLKKDVKEVTERTKKIVAKLKDDPESALSLLETRIQALEGVIKYAEETLKEAEEEGDEELKKAAEELKKEAEEAKAEFEALLAALKA
B16: usp_38_diff_out_18_14_337 (protein)
chain: SEELRQQLLENLKSLTEEVKKEKERTLKIIEKLKDDPESALSLLDTRIQALDGVIKYAKEVAKEAKEEGDKELLEAAEKLIKEAEKAKKELEKKRAELKA

Target: T1, USP38, Q8NB14
Experiment: median log2 fold change of GCK-ALFA target abundance (FLAG IP / Myc IP barcode read proportion) (log2 ratio); each designed protein is fused to an ALFA-tag nanobody in HEK293 cells to bring the named protein to FLAG-tagged glucokinase (GCK); Myc marks an untargeted standard; higher = target protein stabilised (more abundant)
Conditions: target protein: 3xFLAG-MCP-GCK-ALFA reporter; HEK293 landing pad (RPLP)
Summary of the method: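 HEK293 landing-pad cells received a recombined binder library fused to the ALFA nanobody and were induced with 2 μg mL^−1 doxycycline, then transfected with a plasmid encoding a FLAG-tagged target and a Myc-tagged standard. Lysates were collected after 48 h for anti-FLAG and anti-Myc immunoprecipitation, and the circular RNA barcodes were reverse transcribed, amplified and sequenced. Target abundance for each binder is the median log2 ratio of FLAG to Myc barcode read proportions. Barcodes had to reach a proportion of at least 10^−7 in both replicates, each binder needed at least 3 barcodes per replicate, a pseudocount of 10^−6 was applied, and the two replicates were pooled.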

| Binder | median log2 fold change |
| --- | --- |
| B1 | 0.193 |
| B2 | -0.013 |
| B3 | 0.0814 |
| B4 | -0.351 |
| B5 | 0.0025 |
| B6 | -0.0272 |
| B7 | 0.0876 |
| B8 | 0.0312 |
| B9 | 0.139 |
| B10 | -0.499 |
| B11 | -0.556 |
| B12 | -0.329 |
| B13 | -0.0584 |
| B14 | -0.177 |
| B15 | 0.232 |
| B16 | 0.0476 |
